# Compounds without any hit were thinned out: in the full panel of roughly 83,000, 20% have a hit.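 Single-concentration screen, 48 h exposure, 96-well plates. Endpoint: percent growth. Below 10 = active.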 Unmarked numbers belong to inactive results. Calls of active or inactive are those of the source.
# Test system: SF-268 CNS
# Test: NCI-60 one-dose screen, 48 h (100 = growth as untreated, 0 = no growth, -100 = all killed)
# Settings: 10 µM unless noted
row,Compound,growth
1,CCCCCCCn1cc2c(NCCc3ccccc3)ncnc2n1,99.3%
2,COc1ccc(-c2nc3cc(Cl)c(Cl)cc3n2CC(=O)N=Nc2c(O)[nH]c3ccc(OC)cc23)cc1,78.3%
3,CN1CCN(Cc2ccc(NC(=O)c3cncc(C#Cc4cnn5cccnc45)c3)cc2C(F)(F)F)CC1,-5.38% (active)
4,Cc1cc(C)c(N2C(=O)CC(Nc3ccc(Cl)cc3Cl)C2=O)c(C)c1 (stereo not given),106%
5,CC(=O)Nc1cccc(Nc2nc(N[C@@H](C)c3ccccc3)c3ccccc3n2)c1,27.3%
6,COc1cc(-c2nn(C(C)(C)C)cc2-c2ccnc(NCCCNS(=O)(=O)c3cccc(F)c3)n2)ccc1Cl,56.7%
7,NC(=O)c1cccc(-n2ccc3cc(NC(=O)Nc4ccc(N5CCOCC5)c(C(F)(F)F)c4)ccc32)n1,3.3% (active)
8,O=S(=O)(Nc1cccc2ccccc12)c1ccc(-c2cnc(C3CC3)o2)cc1,55.5%
9,CCOC(=O)c1c(N)c(C#N)cn1-c1cc(OC)c(OC)c(OC)c1,111%
10,COc1ccc([C@H]2c3[nH]c4ccccc4c3C[C@H]3C(=O)N(C4CCN(Cc5c(Cl)cccc5Cl)CC4)CC(=O)N23)c(OC)c1,85.6%
11,COc1ccc2c(c1)c(-c1cc(N)n3nc(-c4cn(C)c5ccc(OC)cc45)cc3n1)cn2C,109%
12,COc1cc2c(cc1OC)C(Sc1ccc(C)cc1)c1c(nc(N)c(C#N)c1N)O2 (stereo not given),-54.5% (active)
13,C[C@@H](Nc1c(C#N)cnc2ccc(-c3cnc(Cl)c(NS(C)(=O)=O)c3)cc12)c1ccccc1,-1.52% (active)
14,Cc1ccc(NC(=O)N[C@@H](Cc2cc(F)cc(F)c2)C(=O)NC2C(=O)N3C[C@H](O)C[C@H]3C(=O)N3CCCC[C@H]3C(=O)N[C@@H](CO)C(=O)N3C[C@H](C)C[C@H]3C(=O)O[C@H]2C)c(F)c1 (stereo not given in full),35.5%
15,O=C(NCc1ncc[nH]1)c1ccc(-c2nc3ccc4[nH]ncc4c3c3c2CCCC3)cc1,3.81% (active)
16,CCO/C=N/C1=C(C#N)C(c2ccc(F)cc2)c2sc3c(C)cccc3c2O1 (stereo not given),38.3%
17,c1cn2c(ccc3nc(-c4cn[nH]c4)c4c(c32)CCCC4)n1,77.5%
18,O=c1[nH]c2ccccc2cc1CSc1ccccc1Nc1nccc(-c2ccc(Cl)cc2)n1,94.6%
19,Cn1ccnc1C(=O)/C=C/c1ccc(NC(=O)c2c(F)c(F)c(F)c(F)c2F)cc1,96%
20,Cc1noc(C)c1CSc1nc2ccccc2n1-c1ccccc1,85.7%
21,Cn1cc(CNc2nc3ccc(OC/C(=C/F)CN)cc3o2)ccc1=O,102%
22,CC(C)(C)CC(C)(C)n1nnnc1C(Nc1nccs1)c1cc2cccc3ccc4cccc1c4c32 (stereo not given),94.8%
23,COc1ccc(/C(N)=N/C(N)=N/c2nc3ccccc3s2)cc1,78.9%
24,COc1ccc(-c2nn(-c3ccc(S(C)(=O)=O)cc3)cc2/C=N/O)cc1,108%
25,CCOc1cccc(-c2nc3sccn3c2-c2ccnc(S(C)(=O)=O)n2)c1,99.7%
26,O=C(c1ccc(Cl)cc1)C1[C@H](c2ccc(Cl)cc2)[C@@H](c2ccccc2)NC12C(=O)Nc1ccccc12 (stereo not given in full),48.1%

# Test system: SF-295 CNS
# Test: as above
# Settings: 10 µM unless noted
row,Compound,growth
1,COc1cc2oc(-c3cccc(NC(=O)c4cc(N)ccc4Cl)c3)cc(=O)c2c(OC)c1OC,91.4%
2,CC(C)(C)n1cc(-c2ccnc(NCCCNS(=O)(=O)c3cccc(F)c3)n2)c(-c2ccc(Cl)c(O)c2)n1,108%
3,COc1cccc2cc(-c3cc4ccccc4[nH]3)/c(=N\NC(=O)c3ccc(Cl)cc3)oc12,43.2%
4,Nc1nc(Nc2ccccc2SSc2ccccc2Nc2nc(N)nc(-c3ccc4ccccc4c3)n2)nc(-c2ccc3ccccc3c2)n1,67.7%
5,O=C(CN1CCN(c2cc(=O)n(-c3ccccc3)c3ccccc23)CC1)Nc1nc(-c2ccccc2)cs1,66.7%
6,CC(Nc1c(C#N)cnc2ccc(-c3cnc(N)nc3)cc12)c1ccccc1 (stereo not given),-17% (active)
7,CC(=O)Nc1cccc(Nc2nc(N[C@H](C)c3ccccc3)c3ccccc3n2)c1,42.3%
8,CNC1CCc2c(sc(NC(=O)c3ccc(C(C)(C)C)cc3)c2C(N)=O)C1 (stereo not given),-70.9% (active)
9,COc1cc(OC)cc(C(=O)Nc2cccc(C#Cc3cccc4[nH]nc(N)c34)c2)c1,27.5%
10,COc1c(N2CC3CCCNC3C2)c(F)cc2c(=O)c(C(=O)N/N=C/c3ccccc3)cn(C3CC3)c12 (stereo not given),104%
11,COc1ccccc1-n1cc(C#N)c(N)c1C(=O)c1ccc(Br)cc1,45.5%
12,Nc1nc(-c2cccc([N+](=O)[O-])c2)c(N=Nc2ccccc2)s1,63%
13,COc1ccc(-c2nc3ccc(-c4nnc(SCC(=O)Nc5ccc(C(=O)/C=C/c6ccc(Cl)cc6)cc5)o4)cc3[nH]2)cc1,95.9%
14,CCCCCCCn1cc2c(NCCc3ccccc3)ncnc2n1,90%
15,COc1ccc(-c2nc3cc(Cl)c(Cl)cc3n2CC(=O)N=Nc2c(O)[nH]c3ccc(OC)cc23)cc1,66.5%
16,CN1CCN(Cc2ccc(NC(=O)c3cncc(C#Cc4cnn5cccnc45)c3)cc2C(F)(F)F)CC1,56.7%
17,Cc1cc(C)c(N2C(=O)CC(Nc3ccc(Cl)cc3Cl)C2=O)c(C)c1 (stereo not given),105%
18,CC(=O)Nc1cccc(Nc2nc(N[C@@H](C)c3ccccc3)c3ccccc3n2)c1,8.33% (active)
19,COc1cc(-c2nn(C(C)(C)C)cc2-c2ccnc(NCCCNS(=O)(=O)c3cccc(F)c3)n2)ccc1Cl,83.7%
20,NC(=O)c1cccc(-n2ccc3cc(NC(=O)Nc4ccc(N5CCOCC5)c(C(F)(F)F)c4)ccc32)n1,-45.7% (active)

row,Compound,growth
1,O=S(=O)(Nc1cccc2ccccc12)c1ccc(-c2cnc(C3CC3)o2)cc1,0.665% (active)
2,CCOC(=O)c1c(N)c(C#N)cn1-c1cc(OC)c(OC)c(OC)c1,99%
3,COc1ccc([C@H]2c3[nH]c4ccccc4c3C[C@H]3C(=O)N(C4CCN(Cc5c(Cl)cccc5Cl)CC4)CC(=O)N23)c(OC)c1,106%
4,COc1ccc2c(c1)c(-c1cc(N)n3nc(-c4cn(C)c5ccc(OC)cc45)cc3n1)cn2C,98.9%
5,COc1cc2c(cc1OC)C(Sc1ccc(C)cc1)c1c(nc(N)c(C#N)c1N)O2 (stereo not given),-84.1% (active)
6,C[C@@H](Nc1c(C#N)cnc2ccc(-c3cnc(Cl)c(NS(C)(=O)=O)c3)cc12)c1ccccc1,-20.8% (active)
7,Cc1ccc(NC(=O)N[C@@H](Cc2cc(F)cc(F)c2)C(=O)NC2C(=O)N3C[C@H](O)C[C@H]3C(=O)N3CCCC[C@H]3C(=O)N[C@@H](CO)C(=O)N3C[C@H](C)C[C@H]3C(=O)O[C@H]2C)c(F)c1 (stereo not given in full),78.7%
8,O=C(NCc1ncc[nH]1)c1ccc(-c2nc3ccc4[nH]ncc4c3c3c2CCCC3)cc1,31.5%
9,CCO/C=N/C1=C(C#N)C(c2ccc(F)cc2)c2sc3c(C)cccc3c2O1 (stereo not given),-6.89% (active)
10,c1cn2c(ccc3nc(-c4cn[nH]c4)c4c(c32)CCCC4)n1,42.6%
11,O=c1[nH]c2ccccc2cc1CSc1ccccc1Nc1nccc(-c2ccc(Cl)cc2)n1,95.5%
12,Cn1ccnc1C(=O)/C=C/c1ccc(NC(=O)c2c(F)c(F)c(F)c(F)c2F)cc1,106%
13,Cc1noc(C)c1CSc1nc2ccccc2n1-c1ccccc1,98.1%
14,Cn1cc(CNc2nc3ccc(OC/C(=C/F)CN)cc3o2)ccc1=O,96.1%
15,CC(C)(C)CC(C)(C)n1nnnc1C(Nc1nccs1)c1cc2cccc3ccc4cccc1c4c32 (stereo not given),94.9%
16,COc1ccc(/C(N)=N/C(N)=N/c2nc3ccccc3s2)cc1,52%
17,COc1ccc(-c2nn(-c3ccc(S(C)(=O)=O)cc3)cc2/C=N/O)cc1,106%
18,CCOc1cccc(-c2nc3sccn3c2-c2ccnc(S(C)(=O)=O)n2)c1,104%
19,O=C(c1ccc(Cl)cc1)C1[C@H](c2ccc(Cl)cc2)[C@@H](c2ccccc2)NC12C(=O)Nc1ccccc12 (stereo not given in full),45.6%
